For 86 compounds, inhibition results are on record in PubChem BioAssay AID687016 (The Scripps Research Institute Molecular Screening Center, 2013).

Screen size: about 370,000 compounds; about 2,800 (0.76%) were called active. Shown is part of a subset that was picked to be rich in actives. A number with no mark means an inactive call. Rule as the data show it: active = inhibition above about 21%; inactive = the rest.

Broadly, the inhibition is the relative decrease from the control value, in per cent.

Chain of E3 ubiquitin-protein ligase UHRF1 (Homo sapiens) (Q96T88 whole entry, looked up, the tested form may be a part): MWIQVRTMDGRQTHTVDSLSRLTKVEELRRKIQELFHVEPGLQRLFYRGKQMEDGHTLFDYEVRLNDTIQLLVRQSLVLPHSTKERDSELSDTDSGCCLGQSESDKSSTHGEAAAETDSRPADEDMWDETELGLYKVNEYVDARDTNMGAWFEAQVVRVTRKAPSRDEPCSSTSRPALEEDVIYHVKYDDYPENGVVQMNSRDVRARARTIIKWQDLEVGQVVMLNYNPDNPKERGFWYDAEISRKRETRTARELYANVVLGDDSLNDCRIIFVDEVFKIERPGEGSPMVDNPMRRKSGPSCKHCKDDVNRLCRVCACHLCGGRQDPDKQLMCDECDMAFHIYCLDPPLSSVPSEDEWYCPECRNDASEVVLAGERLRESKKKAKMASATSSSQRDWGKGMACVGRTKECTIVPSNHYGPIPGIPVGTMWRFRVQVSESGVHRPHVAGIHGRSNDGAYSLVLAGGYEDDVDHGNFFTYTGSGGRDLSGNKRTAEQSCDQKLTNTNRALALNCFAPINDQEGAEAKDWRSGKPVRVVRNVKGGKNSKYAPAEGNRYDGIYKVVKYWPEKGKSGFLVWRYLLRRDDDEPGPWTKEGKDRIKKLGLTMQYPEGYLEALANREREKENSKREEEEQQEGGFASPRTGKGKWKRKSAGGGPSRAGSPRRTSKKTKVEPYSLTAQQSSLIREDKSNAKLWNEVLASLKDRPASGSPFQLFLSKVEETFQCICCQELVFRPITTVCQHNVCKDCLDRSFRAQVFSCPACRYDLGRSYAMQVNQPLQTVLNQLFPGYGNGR

The experiment concerns the target E3 ubiquitin-protein ligase UHRF1 (Homo sapiens) (UniProt Q96T88). As to the kind of experiment: UHRF1 methylated DNA binding inhibitors, primary screen, counter-screen for MBD2 inhibitor project, biochemical, TR-FRET, human UHRF1, single concentration (AID 687016).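 Also: UHRF1 SRA domain binding a hemimethylated CpG hairpin DNA probe; 0% = median of test compound wells and 100% = reference inhibitor.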 To be noted: UHRF1 binding to methylated oligo, at 4.4 µM, active compounds read high. On the technique in general: Counterscreens check selectivity or assay interference.
Regarding `COC(=O)C1CN(Cc2cn(Cc3ccc(F)cc3)nn2)CCS(=O)(=O)N1Cc1ccc(Cl)cc1` (stereo unspecified), the inhibition was 2.82%.
The value for `O=C(Nc1cccc(Cl)c1)OC1CC2CC1[C@H]1CCCCN1[C@H]2Cc1ccccc1` (stereo partly specified) was 0.5%; that for `N#CCC[C@H]1CC[C@]2(CCCN(Cc3ccc(Cl)cc3)C2)O1` was 3.52%; that for `CCOc1ccc(N(CC(=O)NCCOc2ccccc2OC)S(=O)(=O)c2ccccc2)cc1` was 28% (active).
For the compound `COC(=O)[C@@]12CCCCC=C1N(CCc1ccc(Cl)cc1)C(=O)[C@H]2CC(=O)NCc1ccc(OC)c(OC)c1`, the inhibition is 0.86%.
For the compound `O=C1CC[C@@H](COc2ccc3[nH]cc(-c4ccccc4)c3c2-c2ccccc2)N1`, the inhibition is -0.59%.
As for `COc1nc(N(C)C)nc(N2CC(=O)N(CCNS(=O)(=O)c3ccc(C)cc3)C2=N)n1`, the inhibition was 22.6% (active).
With `Cc1ccc(S(=O)(=O)N2CCN(C(=O)CCC(=O)NC3CCCc4ccccc43)CC2)cc1` (stereo unspecified), the inhibition is -0.03%.
In the case of `CCN(CC)CCCNC(=O)Cn1cnc2sc(C)c(S(=O)(=O)N3CCN(c4ncccn4)CC3)c2c1=O`, the inhibition was 31.2% (active).
For `O=C(CSc1nnc(-c2ccccn2)n1-c1ccccc1)Nc1ccc2cn[nH]c2c1`, the inhibition was -1.24%.
The figure for `O=C(NCC1COc2ccccc2O1)c1ccc(NC(=O)c2cc(F)ccc2F)cc1` (stereo unspecified) is -0.34%; for `CC(CCN1CCC(C(O)(c2ccccc2)c2ccccc2)CC1)Oc1ccc([N+](=O)[O-])cc1Cl` (stereo unspecified) it is -2.34%.
The value for `CCOC(=O)N1CCN(C(=O)C[C@@H]2C(=O)N(CCc3ccc(Cl)cc3)C3=CCCC[C@]32C(=O)OCC)CC1` was -0.31%.
For the compound `N[C@@H](Cc1ccccc1)C(=O)N1CCC[C@@H]1C(=O)N1CCC2CCN(S(=O)(=O)c3ccccc3)CC21` (stereo partly specified), the inhibition was 1.24%.
As for `Cc1ccc(-n2c(SCC(=O)Nc3cccc4ccccc34)nnc2-c2ccco2)cc1`, the inhibition is -0.24%.
Regarding `COc1nc(-c2ccc(Cl)cc2)ccc1-c1noc(-c2cccs2)n1`, the inhibition was 37.1% (active).
The figure for `O=C(NC1CCC1)c1ccc(C#Cc2cccc(F)c2)c[n+]1[O-]` is -2.83%; for `Cc1ccc(C(=O)Cn2cccn2)cc1` it is 5.04%.
As to `COc1ccc(-c2nnc(SCC(=O)c3ccc4c(c3)OCCO4)o2)cc1`, the inhibition was -0.81%.
The figure for `COC[C@@H]1CCCN1c1ccc2c(c1)O[C@H](C)CCN(C1CC1)S2(=O)=O` is -3.33%; for `O=C(NC1CCCCN(Cc2ccc(Cl)cc2)C1=O)c1ccc(Br)cc1` (stereo unspecified) it is -3.02%; for `CCn1c2ccccc2c2cc(NC(=O)CSc3nnc(-c4ccccc4)n3-c3ccc(C)cc3)ccc21` it is -2.76%.
With `COc1ccc(C(=O)OCCN2CCN(C3CN(Cc4cn(Cc5ccccc5F)nn4)S(=O)(=O)C3)CC2)cc1OC` (stereo unspecified), the inhibition was 16.4%.
For the compound `COc1ccc(C(=O)COC(=O)c2ccc([N+](=O)[O-])s2)cc1OC`, the inhibition was 21.7% (active).
For `CC(C)(C)OC(=O)NCCc1ccccc1/C=C/S(=O)(=O)NCc1ccc(F)cc1`, the inhibition was 3.54%.
Regarding `N#Cc1ccccc1CN1C(=O)S/C(=C/c2cccn2-c2cccc(C(=O)O)c2)C1=O`, the inhibition is 21.4% (active).
For the compound `O=C1CC(c2ccc3c(c2)OCO3)N=C2N(CC3CC3)C/C(=C/c3ccccc3)N12` (stereo unspecified), the inhibition is -0.7%.
In the case of `CN(CCO)c1cccc2c1S(=O)(=O)N(Cc1cn(Cc3ccc(C(F)(F)F)cc3)nn1)Cc1ccccc1O2`, the inhibition is 1.05%.
Regarding `CC(C)(C)c1cc(=O)n2c(nc3ccccc32)[nH]1`, the inhibition is 0.39%.
The value for `COCCNC(=O)Nc1ccc2nc(-c3ccco3)c(-c3ccco3)nc2c1` was 91.1% (active); that for `COc1ccc([C@H]2OC(=O)C[C@H]2C(=O)N2CCN(c3ccccc3F)CC2)cc1OC` was -2.23%; that for `CCOC(=O)c1csc(NC(=O)C2CCCN(S(=O)(=O)c3ccc(Cl)s3)C2)n1` (stereo unspecified) was 0.11%.
On to `COc1ccc(-n2c(SCC(=O)Nc3ccccc3-c3ccccc3)nnc2-c2cccnc2)cc1`, for which the inhibition was 1.25%.
For the compound `CC[C@@H](CCC(=O)N(c1ccccc1)c1ccccc1)C1CC1`, the inhibition is 1.36%.
For `COC(=O)[C@H](C(C)C)N1CCc2nnn(Cc3ccc(C)cc3)c2-c2ccccc2S1(=O)=O`, the inhibition was -0.67%.
On to `Brc1ccc2nc(-c3ccccc3)c(Cc3ccccc3)n2c1`, for which the inhibition was 11%.
On to `CC(C)(COC(=O)Nc1ccccc1)COC(=O)Nc1ccccc1`, for which the inhibition was -1.28%.
The figure for `Cc1c(C=O)n(C)n(-c2ccccc2)c1=O` is 25.1% (active); for `COC(=O)c1cc(S(=O)(=O)N2CCN(c3ccccc3C)CC2)cn1C` it is -0.14%; for `C#CCN([C@H](C(=O)OC)C(C)CC)S(=O)(=O)c1ccccc1Br` (stereo partly specified) it is -1.76%.
As for `O=C(CSc1nc2c(c(=O)[nH]1)CCCC2)N1CCCCC1`, the inhibition was 4.3%.
For `COC(=O)c1cccc(Cn2ccc3ccc(-c4ccc5ccn(C(=O)c6ccccc6C)c5c4)cc32)c1`, the inhibition is -1.17%.
As to `COc1ccc(CSc2nnc(SCC(=O)Nc3ccccc3C(F)(F)F)s2)cc1`, the inhibition is 2.07%.
Turning to `O=C(CSc1nc2ccccc2n1Cc1ccccc1Cl)N/N=C\c1c[nH]c2ccccc12`, the inhibition was -1.5%.
In the case of `CCN1CCN(C(=O)N[C@@H](C(=O)N[C@@H]2C(=O)N3C(C(=O)O)=C(CSc4nnnn4C)CS[C@H]23)c2ccc(O)cc2)C(=O)C1=O`, the inhibition is -2.2%.
For the compound `Cc1ccccc1Cn1c2ccccc2c2cnn(CC(=O)NCc3ccco3)c(=O)c21`, the inhibition is 22.5% (active).
`FC(F)(F)c1cccc(Cn2ccc3ccc(-c4ccc5ccn(Cc6ccccc6)c5c4)cc32)c1`: the inhibition is 0.27%.
As to `CC(C)CC1C(=O)N(Cc2cn(CC3CCCCC3)nn2)CCS(=O)(=O)N1Cc1ccc(-c2ccc(Cl)cc2)cc1` (stereo unspecified), the inhibition is -1.68%.
Regarding `CC(C)CSc1nnc(-c2cccnc2)n1Cc1ccccc1`, the inhibition is -0.61%.
With `CC1(C)Cc2c(C#N)c(SCc3nc4ccccc4[nH]3)nc(N3CCOCC3)c2CO1`, the inhibition was 25.8% (active).
As for `COCCCNC(=O)C[C@H]1C[C@@]2(C(=O)OC)C(=C[C@H](C(C)(C)C)O[C@@H]2C)N(Cc2ccc(Cl)cc2Cl)C1=O`, the inhibition is -1%.
The value for `COc1ccc(S(=O)(=O)n2cnc3ccccc32)c(C)c1` was 1.22%.
On to `O=C(CCNC(=O)c1ccc([N+](=O)[O-])cc1)NC1CCCCC1`, for which the inhibition is -0.33%.
As to `S=C(NCc1ccc(Cl)cc1)NC12CC3CC(CC(C3)C1)C2`, the inhibition was -0.38%.
With `Cc1ccc(S(=O)(=O)NC(C)C(=O)NCc2ccc(Cl)cc2)cc1` (stereo unspecified), the inhibition is 0.66%.
For `O=c1ccc2c(-c3ccccc3S(=O)(=O)O)c3ccc(O)c(O)c3oc-2c1O`, the inhibition was 82.5% (active).
As for `O=C(Nc1ccc(Cl)cc1)OCc1cc(-c2ccccc2)on1`, the inhibition was 2.42%.
On to `O=C(CN1CCCc2ccccc21)NCc1ccc(F)cc1`, for which the inhibition was -2.07%.
On to `O=C(Nc1cc(F)cc(F)c1)OC1CCC12CCC(c1ccccc1)CC2` (stereo unspecified), for which the inhibition was -0.77%.
The figure for `CCOc1cc(N2CCOCC2)c(OCC)cc1NC(=O)c1cc(C)nc2ccccc12` is 23.5% (active); for `Cc1ccc(NC(=O)C2CCCN(S(=O)(=O)c3c(C)noc3C)C2)c(C)c1` (stereo unspecified) it is -1.46%; for `CCCN(CCC)C(=S)Nc1cc(C(=O)OC)ccc1C(=O)OC` it is 20.9% (active).
Turning to `COC(=O)C1CN(CC(C)C)CCS(=O)(=O)N1Cc1ccc(C)cc1` (stereo unspecified), the inhibition is 1.11%.
Take `COC(=O)Cc1c(O)ccn(Cc2cccc(C(F)(F)F)c2)c1=O`: the inhibition was -0.17%.
In the case of `CCCC1CCC2(CCCN2CCOC(=O)NCc2ccccc2)CC1` (stereo unspecified), the inhibition is 0.86%.
The value for `Cc1ccc(Cn2cc(CN3[C@@H](CC(C)C)COc4ccc(Cl)cc4S3(=O)=O)nn2)cc1` was -2.98%; that for `Cc1ccc(NC(=S)NNC(=O)CSc2nnc(SCc3ccccc3Cl)s2)cc1` was -10.8%; that for `CC(=O)Nc1nc2ncccn2c1-c1ccc(C(F)(F)F)cc1` was -2.41%.
In the case of `CCOc1ccccc1NC(=O)C12CC3CC(C1)CC(c1ccc(C)cc1)(C3)C2`, the inhibition is 2.15%.
Turning to `O=C(CCCCCN1C(=O)C2C3C=CC(C3)C2C1=O)Nc1ccccc1` (stereo unspecified), the inhibition is -1.94%.
For the compound `CC(c1c[nH]c2ccccc12)c1c(-c2ccccc2)n(C)c2ccccc12` (stereo unspecified), the inhibition is 1.29%.
As to `COC(=O)CC1CCc2cc(C)cc(C(CC(C)C)NC(=O)[C@H](CC(C)C)NC(=O)OCc3ccccc3)c2O1` (stereo partly specified), the inhibition was 4.14%.
`COc1ccc(CCNc2nc(-c3cccc(NC(C)=O)c3)cs2)cc1OC`: the inhibition was 63% (active).
As for `COc1ccc(C(=O)N2CCC(C(=O)Nc3ccc(C)cc3)CC2)cc1`, the inhibition was 98.2% (active).
`COc1ccc(NC(=O)C2(C)Cc3c(-c4cccc(NC(C)=O)c4)ccnc3O2)cc1OC` (stereo unspecified): the inhibition is 3.78%.
Take `COCCCN1C(=O)C(CC(=O)NCc2cccs2)CC(C(=O)N2CCOCC2)=C1C` (stereo unspecified): the inhibition was 0.04%.
The value for `CCCc1nc2c3ccccc3ccn2c1Cc1ccccc1C(F)(F)F` was 22.9% (active).
As for `Cc1cc(C(F)(F)F)c(C#N)c(SCC(=O)NC2CC2)n1`, the inhibition is 25.8% (active).
Turning to `COc1ccc2c(C(C)c3ccc(N)cc3)cn(C)c2c1` (stereo unspecified), the inhibition is 3.85%.
The value for `CCOC(=O)[C@@]12CN(C(=O)OC(C)(C)C)CC=C1N(Cc1ccc(OC)cc1)C(=O)[C@H]2CC(=O)NCc1ccc(OC)c(OC)c1` was -2.61%.
On to `Cc1ccc(-n2c(SCC(=O)Nc3ccc(S(=O)(=O)Nc4nccs4)cc3)nnc2-c2ccccn2)cc1`, for which the inhibition was 2.8%.
Regarding `O=C(CN1CCCCC1)NC(=O)Nc1ccccc1F`, the inhibition was -2.79%.
Regarding `COc1ccc(C)c(Cn2c(-c3nonc3N)nc3ccccc32)c1`, the inhibition was -5.53%.
Regarding `Cc1nc(CNc2ncnc3ccc(-c4ccc5c(c4)OCO5)cc23)cs1`, the inhibition was -2.89%.
Consider `CCCC(C(=O)OCCN(CC)CC)(c1ccccc1)c1ccccc1`, for which the inhibition was 0%.
The figure for `CCCCOCCCNC(=O)C[C@H]1C[C@@]2(C(=O)OC)C(=C[C@H](COCc3ccccc3)O[C@@H]2C)N(Cc2cccc3ccccc23)C1=O` is -3.11%.
